In PubChem BioAssay AID1048 (The Scripps Research Institute Molecular Screening Center, 2008):
Hit rate of the full screen: of about 99,000 compounds, about 390 (0.39%) were called active. The full list was thinned out, with actives kept by preference. Unmarked numbers belong to inactive results. No stated cut-off is given here; in the data, active means TR-FRET ratio above about 2000; inactive means the rest.

assay: TR-FRET detection interference compounds, artefact control for PPARgamma SRC-3 recruitment agonists, biochemical, TR-FRET ratio (AID 1048); conditions: TR-FRET artefact counter-screen, PPARgamma/SRC-3 format; at 8 µM; active compounds read high

In the case of `COc1cc(-n2c(=S)[nH]c3ccc(C)cc3c2=O)c(Cl)cc1Cl`, the TR-FRET ratio is reported as 2500 (active).

Going from `O=C(Cc1ccccc1)N1CCN(C2CCCCCC2)CC1` to `Cc1cccc(-n2c(O)c(/C=N/N3CCOCC3)c(=O)[nH]c2=S)c1`, the TR-FRET ratio rises from 1380 to 1680.

Compared with `O=C(CCNS(=O)(=O)c1ccccc1)Nc1ccc(Cl)cc1C(=O)c1ccccc1`, `Cc1ccccc1N1C(=O)NC(=O)/C(=C\c2cc(C)n(C)c2C)C1=O` is higher in TR-FRET ratio: 1450 for the first, 1530 for the second.
